# Bioassay records (PubChem BioAssay)
# Sampled rows, rich in hits. Any-hit rate of the full collection: about 1.7%.
# FPRL1 binder – human FPRL1 ligands by binding competition, primary screen, cell-based, FPR counter-screen, flow cytometry. N-formyl peptide receptor 2 (Homo sapiens), P25090. FPRL1-expressing cells, fluorescent ligand binding inhibition. inhibition, % (test concentration not listed). actives 0.3% (n = 24,000). AID 441, 2006;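 note: 0% = buffer alone and 100% = receptor blocker peptide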
# Prostate diff – activators of LNCaP prostate cell differentiation, primary screen, flow cytometry side scatter | 4 d | side scatter shift, % at 10 µM | actives 0.56% (n = 24,000);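 active = side scatter shift above 30%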;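 note: androgen-responsive LNCaP prostate cancer cells in charcoal-stripped serum medium; percent of cells past a gate set so DMSO wells show 10% shift; higher shift means more granular cells and more differentiation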
# FPR ligand – human FPR ligands by binding competition, primary screen, cell-based, FPRL1 counter-screen, flow cytometry; fMet-Leu-Phe receptor (Homo sapiens), P21462; FPR-expressing cells, fluorescent ligand binding; inhibition, % (no concentration beside the values); actives 0.74% (n = 24,000); AID 440, 2006;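 note: 0% = buffer wells and 100% = receptor blocker peptide wells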
# Target sequence (P21462 whole entry, looked up): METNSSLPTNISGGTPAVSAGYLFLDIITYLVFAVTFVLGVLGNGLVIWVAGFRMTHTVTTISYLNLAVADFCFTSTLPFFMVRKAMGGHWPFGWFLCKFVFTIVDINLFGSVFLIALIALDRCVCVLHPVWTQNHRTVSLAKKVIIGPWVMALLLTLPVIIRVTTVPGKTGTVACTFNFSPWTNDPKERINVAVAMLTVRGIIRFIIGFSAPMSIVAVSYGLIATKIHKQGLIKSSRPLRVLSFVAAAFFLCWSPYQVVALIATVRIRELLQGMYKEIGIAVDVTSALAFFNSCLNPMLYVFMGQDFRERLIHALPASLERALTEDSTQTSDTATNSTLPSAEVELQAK
# The depositor's hits bear a star; . = no result given. Cut-off read from the data, not from the text of the source, unless noted: active = inhibition above about 30%; inconclusive = no clear call, values can overlap the other calls; inactive = below that.
SMILES,FPRL1 binder,Prostate diff,FPR ligand
O=C(NCCN1CCOCC1)c1ccc2c(c1)N(Cc1ccccc1)CCS2,4.1,4.0,5.8
Cc1ccc(CN2CCSc3ccc(C(=O)N4CCN(c5ncccn5)CC4)cc32)cc1,-15.5,44.0*,-0.5
CCC(=O)Nc1cc2nn(-c3ccccc3)nc2cc1Cl,0.3,10.0,-0.7
COc1ccc(-c2cc(C(F)(F)F)nc(N3CCCCC3)n2)cc1OC,33.2*,12.0,9.6
CS(=O)(=O)N1CCCC(C(=O)NCCCN2CCc3ccccc3C2)C1 (stereo unspecified),4.7,9.0,-2.5
COc1ccc(-c2nc(-c3ccc(NC(=O)c4ccc(Br)o4)cc3)no2)cc1OC,49.8*,17.0,42.8*
COc1ccccc1N1CCN(c2nc3ccccc3nc2C(C#N)C(=O)OC(C)C)CC1 (stereo unspecified),9.5,30.0*,-0.5
Clc1ccc(Cn2c(CN3CCCC3)nc3ccccc32)cc1,8.5,2.0,3.6
O=P(O)(O)C(O)C(F)(F)C(F)(F)C(F)(F)C(F)F (stereo unspecified),0.1,6.0,-2.8
CC(=O)NCCn1c(SCc2cc(=O)n3cc(Cl)ccc3n2)nc2ccccc2c1=O,-1.3,7.0,-0.9
Cc1cc(C)n(C(=O)c2cc3ccccc3c(=O)o2)n1,-2.0,4.0,-3.8
COc1ccc(-c2cc(C(F)(F)F)nc(N3CCN(C)CC3)n2)cc1,8.9,43.0*,1.7
CCOc1cc2[nH]c(=O)n(CCCCC(=O)NCc3ccco3)c(=O)c2cc1OCC,6.6,16.0,8.4
Cc1cc(N2C(=O)C(=O)/C(=C(/O)c3ccc(F)cc3)C2c2cccc(Br)c2)no1 (stereo unspecified),-18.3,.,2.9
CC(O)Cc1nsc(NC(=O)c2ccc(Br)o2)n1 (stereo unspecified),-7.8,7.0,-3.3
CC1(C)CC(=O)CC(=Nc2ccc(C(=O)O)cc2)C1,-2.0,5.0,-0.3
CCn1c(C(=O)N2CCC(C(=O)NCCCSC3CCCCC3)CC2)cc2sccc21,-1.4,7.0,9.4
COCCNC(=O)CSc1nc2cc(OC)c(OC)cc2c(=O)n1Cc1ccco1,-0.9,2.0,-2.7
COc1ccc(OC)c(C2C(C(=O)c3cc4ccccc4o3)=C(O)C(=O)N2c2cc(C)on2)c1 (stereo unspecified),-2.5,.,32.6*
CC1CC(C)CN(C(=O)c2ccccc2Nc2ccc(SC(F)F)cc2)C1 (stereo unspecified),-8.3,.,-8.9
N=c1c(C(=O)NC2CCCCC2)cc2c(=O)n3ccccc3nc2n1CCN1CCOCC1,0.0,12.0,11.0
Cc1cc(N2C(=O)C(O)=C(C(=O)c3ccco3)C2c2cccnc2)no1 (stereo unspecified),30.5*,.,29.6
Cc1ccc(/C(O)=C2\C(=O)C(=O)N(c3cc(C)on3)C2c2cccc(Br)c2)cc1 (stereo unspecified),26.6,.,40.2*
COc1ccc(OCC(O)CN2CCCCC2)cc1 (stereo unspecified),9.5,2.0,-4.4
COc1ccc(OC)c(NC(=O)C2CCCCC2C(=O)O)c1 (stereo unspecified),-0.5,.,-5.9
SMILES,FPRL1 binder,Prostate diff,FPR ligand
COc1cc(C2C(C(=O)c3ccc(C)o3)=C(O)C(=O)N2c2cc(C)on2)cc(Br)c1O (stereo unspecified),2.2,23.0,28.2
CNC(=O)N(C1=NCC(C)(C)S1)c1ccc(F)c(Cl)c1,0.1,8.0,6.8
COc1ccccc1N1CCN(c2nc(-c3ccccc3)cc(C(F)(F)F)n2)CC1,.,5.0,-6.2
COc1ccc(-c2nc(-c3ccc(Br)o3)no2)cc1OC,30.6*,5.0,16.8
CC1CCCCN1S(=O)(=O)c1ccc(C(=O)Nc2nnc(-c3ccccc3Cl)o2)cc1 (stereo unspecified),1.1,7.0,4.0
Cc1nn(C(C)C(=O)O)c2ccccc12 (stereo unspecified),0.0,2.0,-3.6
COc1ccc(-c2noc(CCC(=O)NCCCN3CCC(C)CC3)n2)cc1,-7.4,2.0,-14.9
COc1ccccc1-n1c(C)nnc1SCC(N)=O,2.9,8.0,0.5
O=C(Nc1nnc(-c2ccccc2Cl)o1)c1ccc(S(=O)(=O)N2CCCCCC2)cc1,-4.8,21.0,31.4*
CCc1ccc(NC(=O)NCCN2CCc3ccccc3C2)cc1,9.7,34.0*,-0.4
COc1ccc(OC)c(NC(=O)C2C3CCC(C3=C(C)C)C2C(=O)O)c1 (stereo unspecified),25.5,.,38.3*
Cc1ccc(-c2noc(CCC(=O)NCCCN3CCN(c4cccc(Cl)c4)CC3)n2)cc1,-0.3,44.0*,-3.0
Nc1ccc(Nc2ccccc2N)cc1,46.8*,0.0,2.6
O=C(CSc1c2c(nc3ccc(Cl)cc13)CCCC2)N1CCN(C(=O)c2ccco2)CC1,4.3,14.0,5.7
COc1ccc(-c2cc(C(F)(F)F)nc(N3CCN(c4ccccc4)CC3)n2)cc1OC,16.5,7.0,68.4*
CC(NCc1ccco1)C(=O)N1CCc2ccccc2C1 (stereo unspecified),-1.8,19.0,-7.7
CCCOc1ccc(/C(O)=C2/C(=O)C(=O)N(CCN(C)C)C2c2ccncc2)cc1 (stereo unspecified),9.1,.,10.9
Cc1nc2sc(C(c3cccc(F)c3)N3CCOCC3)c(O)n2n1 (stereo unspecified),4.0,6.0,-3.5
O=C(NCCN1CCc2ccccc2C1)Nc1ccc(F)cc1,-2.3,7.0,0.8
O=C(c1cccs1)c1cn(CC(=O)N2CCc3ccccc3C2)c2ccccc12,1.2,8.0,-0.5
COc1cc(C2C(C(=O)c3ccco3)=C(O)C(=O)N2c2cc(C)on2)cc(Br)c1O (stereo unspecified),31.1*,.,39.3*
Cn1cccc1Cc1nnc(SCC(=O)Nc2nccs2)n1CCc1ccccc1,5.8,10.0,10.0
O=C(c1csc2c1CCCCC2)N1CCN(c2ncccn2)CC1,-2.3,9.0,4.7
Cc1ccc(C(=O)C2=C(O)C(=O)N(Cc3ccccc3)C2c2cccnc2)o1 (stereo unspecified),-3.3,.,32.3*
Cc1ccc(OCC(O)Cn2c(=N)n(CCN3CCCCC3)c3ccccc32)cc1 (stereo unspecified),-2.3,58.0*,-5.4
SMILES,FPRL1 binder,Prostate diff,FPR ligand
Clc1cccc(N2CCN(Cc3nc(-c4ccccc4)no3)CC2)c1,2.0,7.0,1.4
CCCCCCNC(=O)CC(NS(=O)(=O)c1ccc(NC(C)=O)cc1)C(C)C (stereo unspecified),1.3,3.0,7.8
COc1ccccc1-n1c(SC)nc(O)cc1=O,-10.4,7.0,40.7*
CCCNCC(O)COc1ccccc1C(=O)CCc1ccccc1 (stereo unspecified),3.5,3.0,3.1
CC1CCCN(C(=O)CSCC(=O)N=c2sc3ccccc3n2C)C1 (stereo unspecified),-0.5,8.0,3.0
COc1ccc(-c2cc(C(F)(F)F)nc(N3CCN(C)CC3)n2)cc1OC,0.0,.,-10.6
O=C(OCc1cccs1)c1ccccc1NS(=O)(=O)c1ccc2c(c1)OCCO2,-3.2,15.0,-6.3
CCOC(=O)C1=C(C)Nc2nnnn2C1c1c[nH]c2ccccc12 (stereo unspecified),-4.9,6.0,2.7
